Data published in PubChem BioAssay (NCI).
This is part of a sample that, as a whole, favours compounds with a hit. Of some 83,000 tested, about 20% had one in any assay.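 Activity criterion: percent growth below 10, measured after cells in 96-well plates were exposed to a single compound concentration for 48 hours.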 Active and inactive are the calls of the source.

Key:
Assay in all cases: NCI-60 one-dose screen, 48 h (100 = growth as untreated, 0 = no growth, -100 = all killed)
Conditions in all cases: 10 µM unless noted
[1] = test system: SR leukemia
[2] = test system: RPMI-8226 leukemia
[3] = test system: OVCAR-8 ovarian
[4] = test system: OVCAR-5 ovarian
[5] = test system: OVCAR-4 ovarian
[6] = test system: SK-OV-3 ovarian
[7] = test system: IGROV1 ovarian
[8] = test system: OVCAR-3 ovarian
[9] = test system: HS 578T breast
[10] = test system: NCI/ADR-RES ovarian

Measured: growth

O=C1/C(=C/c2ccc3c(c2)OCO3)SC(=S)N1CCc1ccc(O)cc1
inactive: [1] 101% | [2] 89.8% | [3] 101% | [4] 111% | [5] 82.9% | [6] 104% | [7] 75.9% | [8] 101% | [9] 96.7% | [10] 97.4%

CC(O)CN1CC(O)=C(c2nc3ccccc3s2)C1=N (centres undefined)
inactive: [1] 93.1% | [2] 101% | [3] 116% | [4] 93.9% | [5] 106% | [6] 113% | [7] 99% | [8] 117% | [9] 104% | [10] 85.1%

Cc1ccc2c(C(C[N+](=O)[O-])c3ccco3)c(-c3ccccc3)[nH]c2c1 (centres undefined)
active: [10] 7.41%
inactive: [1] 24% | [2] 27.4% | [3] 48.1% | [4] 54.9% | [5] 64.2% | [6] 21.7% | [7] 29% | [8] 14.2% | [9] 16.2%

COC(=O)c1ccc(NC(=O)c2ccc(-c3cccc([N+](=O)[O-])c3)o2)cc1
inactive: [1] 114% | [2] 102% | [3] 103% | [4] 109% | [5] 92.7% | [6] 98.1% | [7] 91.6% | [8] 101% | [9] 92.2% | [10] 99%

O=C(COc1cccc(/C=C2\CSc3ccccc3C2=O)c1)Nc1nccs1
active: [1] -47% | [2] -31.2% | [7] -52.2% | [9] -8.26%
inactive: [3] 31% | [4] 83.8% | [5] 78.3% | [6] 116% | [8] 24.4% | [10] 54.8%

Cc1cc(N2CCN(c3ccnc4cc(Cl)ccc34)CC2)nc(N2CCOCC2)n1
inactive: [1] 80.8% | [2] 59% | [3] 96.2% | [4] 108% | [5] 77.8% | [6] 88.3% | [7] 97.7% | [8] 85.9% | [9] 95.7%

COc1cc(/C=C/C(=O)c2cccnc2Nc2ccc(F)cc2)cc(OC)c1OC
inactive: [4] 35.8% | [5] 61.6% | [6] 42% | [7] 91.7% | [8] 16.1% | [9] 24.9%
active: [1] 2.85% | [2] 1.24% | [3] 1.62% | [10] 8.54%

FC(F)(F)c1ccc(-c2cn3nc(-c4c[nH]c5ccc(Br)cc45)sc3n2)cc1
inactive: [1] 85.9% | [2] 107% | [3] 105% | [4] 95.5% | [5] 102% | [6] 92.7% | [7] 73.2% | [8] 107% | [9] 89.1% | [10] 96%

COC(=O)[C@@H]1CCCN1C(=O)[C@@H]1CCCN1C(=O)[C@H](Cc1ccccc1)NC(=S)Nc1cc(C(F)(F)F)cc(C(F)(F)F)c1
inactive: [1] 80.9% | [2] 43.9% | [3] 41.6% | [4] 88.4% | [5] 77.9% | [6] 98.1% | [7] 108% | [8] 24.6% | [9] 83.7% | [10] 67.4%

COc1cccc(/C=C2\SC(=Nc3ccc(NC(C)=O)cc3)NC2=O)c1OC
inactive: [1] 94.8% | [2] 96.7% | [3] 93% | [4] 91.7% | [5] 100% | [6] 91.3% | [7] 103% | [8] 111% | [9] 70.5% | [10] 102%

O=c1cc(/C(=C2/C=CC=N2)c2ccc[nH]2)c2cc(Cl)ccc2o1
active: [3] -4.06% | [8] -20.3% | [10] 5.06%
inactive: [1] 23.7% | [2] 51% | [4] 93.1% | [5] 77% | [6] 34.8% | [7] 31.5% | [9] 22.2%

O=C1NC(=O)C(c2ccc(Cl)cc2Cl)N1 (centres undefined)
inactive: [1] 92.6% | [2] 109% | [3] 112% | [4] 106% | [5] 113% | [6] 108% | [7] 114% | [8] 112% | [9] 102% | [10] 106%

O=C1/C(=C/N2N=C(c3ccc4ccccc4c3)CC2c2ccccc2O)SC(=S)N1c1cccnc1 (centres undefined)
inactive: [1] 29.2% | [3] 28.3% | [4] 68.6% | [5] 66.1% | [6] 39.4% | [7] 26.4% | [9] 13.2% | [10] 23.6%
active: [2] -8.29% | [8] 7.76%

CCc1c(Nc2ccccc2C)nc(N)[nH]c1=O
inactive: [1] 85.9% | [2] 104% | [3] 119% | [4] 92.3% | [5] 107% | [6] 109% | [7] 93.4% | [8] 110% | [9] 115% | [10] 109%

CC(C)(C)c1cc(/C=N\NC(=O)/C=C/C=C/c2ccc3c(c2)OCO3)c(O)c(C(C)(C)C)c1
inactive: [2] 80.6% | [3] 75.3% | [4] 89.3% | [5] 34.8% | [6] 100% | [7] 70.3% | [8] 75.6% | [9] 13.6% | [10] 66.1%
active: [1] 6.69%

COc1cccc2c1C(=O)c1c(O)c3c(c(O)c1C2=O)C[C@](O)(C(=O)CO)C[C@H]3O[C@@H]1C[C@@H](NC(=O)CCCN(C)C2(c3ccc(F)cc3)CC3CCC2C3)[C@H](O)[C@@H](C)O1 (some centres undefined)
inactive: [6] 84.4% | [7] 55.2% | [9] 51.2% | [10] 82.4%
active: [1] -60.2% | [2] -41% | [3] -43.1% | [4] -48.3% | [5] -68.9% | [8] -84.8%

COc1ccc(C(=O)/C=C/c2cccnc2Nc2cc(OC)c(OC)c(OC)c2)cc1
active: [1] -0.688% | [2] -21.2% | [3] -0.898% | [10] 4.44%
inactive: [4] 37.7% | [5] 39.8% | [6] 24.7% | [7] 72% | [8] 11.5% | [9] 36.7%

COc1ccc(S(=O)(=O)N2CCN(C)CC2)cc1NC(=O)c1[nH]c(C)c2c1CCCCC2=O
inactive: [1] 58.2% | [2] 32.6% | [3] 63% | [4] 59.5% | [5] 57% | [6] 44.7% | [7] 47% | [8] 66.6% | [9] 28.9% | [10] 96.9%

c1ccc(Cn2cc(-c3nc4ccccc4s3)c3cccnc32)cc1
inactive: [1] 112% | [2] 99.9% | [3] 106% | [4] 103% | [5] 90.9% | [6] 96.1% | [7] 94.3% | [8] 95.6% | [9] 110% | [10] 98.6%

Nc1ccc(-c2cc3c(NCc4ccccc4)ncnc3s2)cc1
inactive: [1] 81.5% | [2] 62.6% | [3] 94% | [4] 77% | [5] 60.6% | [6] 102% | [7] 49.9% | [8] 80% | [9] 86.5% | [10] 80.7%

COc1cc(/C=C/C(=O)Nc2cccnc2Nc2ccc(F)cc2)cc(OC)c1OC
inactive: [1] 82.5% | [2] 69.1% | [3] 81.7% | [4] 105% | [5] 93% | [6] 107% | [7] 139% | [8] 113% | [9] 99.4% | [10] 101%

COc1ccc(-c2nnc(SCC(=O)c3ccc(Cl)cc3)o2)cc1
inactive: [1] 105% | [2] 101% | [3] 99% | [4] 93.3% | [5] 98% | [6] 104% | [7] 105% | [8] 103% | [9] 109% | [10] 95.6%

FC(F)(F)Oc1ccc2nc3nc4ccc[nH]c4cc3c2c1
inactive: [1] 43.9% | [2] 71.7% | [3] 69.9% | [4] 115% | [5] 31.5% | [6] 63.8% | [7] 74.6% | [8] 98.2% | [9] 56.7% | [10] 85.8%

Cc1cc(N2CCOCC2)nc(N[C@@H]2CCC[C@H](Nc3ccnc4cc(Cl)ccc34)C2)n1
active: [1] -36.9% | [2] -45.6% | [3] 5.36% | [9] -11.1%
inactive: [4] 49.4% | [5] 35.5% | [6] 64.4% | [7] 26.4% | [8] 22.6% | [10] 18.2%

CCCCC[C@H]1C/C=C2/C(=O)C=C[C@@H]2C/C=C\CCCC(=O)O1
inactive: [5] 14.1% | [9] 23.3% | [10] 10.3%
active: [1] -3.55% | [2] -13.4% | [3] 5.97% | [4] -9.16% | [6] -11.6% | [7] -42.8% | [8] -58.8%

O=C1/C(=C/c2ccccc2O)N=C2SCCCN12
inactive: [1] 117% | [2] 103% | [3] 98.4% | [4] 91.7% | [5] 82.9% | [6] 100% | [7] 91.3% | [8] 92.9% | [9] 87.7% | [10] 99.6%

O=C(COc1cccc(/C=C2\COc3ccccc3C2=O)c1)Nc1nccs1
inactive: [3] 20.3% | [4] 81.8% | [5] 97.2% | [6] 99.8% | [8] 73.8% | [10] 45.6%
active: [1] -73.8% | [2] -67% | [7] 5.16% | [9] -6.5%
